Holding throughout (test): qHTS profiling for inhibitors of Plasmodium falciparum proliferation (AID 504749); note: nearly all actives have a fitted effect of over 60% in size
Conditions in all cases: P. falciparum in erythrocytes, SYBR Green DNA, 72 h; series mostly up to 28.7 µM

In assay [1] the test system is CP217. Put shortly:
(§1)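 SYBR Green fluorescence of parasite DNA, read after lysis and overnight dark incubation, measured growth over 72 h in erythrocyte culture at 0.3% parasitemia and 2.5% hematocrit. Data normalised to DMSO and 0.29 uM artemisinin, with plate-drift correction.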

The test system of assay [2] is CP237. Put shortly:
as §1

For assay [3], the system named is CP247. Put shortly:
as §1

The subject of assay [4] is CP250. Put shortly:
as §1

Assay [5] concerns CP252. The procedure, abridged: as §1
Assay [6] concerns CP260. Put shortly: as §1
Assay [7] concerns CP262. Put shortly:
as §1

Assay [8] deals with CP265. Put shortly: as §1
For assay [9], the system named is CP266. Put shortly: as §1
In assay [10] the test system is CP315. The procedure, abridged:
as §1

Assay [11] deals with CP325. The procedure, abridged: as §1
Assay [12] has as its system CP329. The procedure, abridged: as §1
Assay [13] concerns CP238. Put shortly:
as §1

Assay [14] deals with CP256. Put shortly: as §1
Assay [15] relates to CP269. Put shortly: as §1
The subject of assay [16] is CP291. Put shortly:
as §1

In assay [17] the test system is CP286. The procedure, abridged:
as §1

Assay [18] deals with CP268. Put shortly:
as §1

Assay [19] relates to CP297. The procedure, abridged: as §1
Assay [20] has as its system CP305. The procedure, abridged: as §1

Each structure is given as a SMILES string. Inconclusive results are not listed. Activity calls are given as the source filed them. Calls come from the whole dose curve; as a rule, active = well fitted inhibition curve with a large enough effect; inconclusive = small, poorly fitted or top-dose-only effect; inactive = flat fitted curve, though single readings scatter.

These results are taken from PubChem BioAssay (NCATS).
Potency is the fitted concentration of half-maximal effect.

On to `CN(C)CCC=C1c2ccccc2C=Cc2ccccc21`, for which the Potency entry in assay [1], in [2], in [3], in assay [4], in [5] and in assay [6] was “inactive” throughout. For the same molecule, the Potency entry in assay [7], in assay [8], in assay [9], in assay [10], in assay [11] and in assay [12] was “inactive” throughout.

For the molecule `Clc1ccc(C(c2ccccc2Cl)C(Cl)Cl)cc1` (configuration not stated), the Potency entry in [1], in assay [2], in assay [13], in [3], in assay [4] and in [5] was “inactive” in each case. Besides, the Potency result in assay [14], in assay [7], in [8], in [9], in assay [15] and in assay [16] was “inactive” in each case. The Potency result in [10] and in assay [11] was “inactive” each time.

Regarding `Cc1ccc(-c2cc(C(F)(F)F)nn2-c2ccc(S(N)(=O)=O)cc2)cc1`, in assay [13], the Potency result was “inactive”. The Potency in [17] is 8.91 µM (active).

On to `COC(=O)Nc1nc2ccc(C(=O)c3cccs3)cc2[nH]1`, for which the Potency result in assay [1], in assay [2], in assay [13], in assay [3], in assay [4] and in assay [5] was “inactive” throughout. Also, the Potency result in assay [14], in assay [7], in assay [8], in assay [9], in assay [18] and in [15] was “inactive” each time. Moreover, the Potency result in assay [17], in assay [16], in assay [19], in assay [20], in [10] and in assay [11] was “inactive” throughout. For the same molecule, the Potency entry in assay [12] is “inactive”.

Turning to `Nc1nc2c(ncn2COC(CO)CO)c(=O)[nH]1`, the Potency entry in [1], in assay [2], in [13], in [3], in assay [4] and in assay [5] was “inactive” each time. Besides, the Potency entry in [14], in assay [6], in assay [7], in assay [8], in assay [18] and in [15] was “inactive” in each case. Further, the Potency result in [17], in assay [16], in assay [20], in assay [10], in assay [11] and in assay [12] was “inactive” each time.

As for `CC1(CN2CCC(n3c(=O)[nH]c4ccccc43)CC2)OCc2ccccc2-n2cccc21` (configuration not stated), the Potency entry in [7], in [9], in assay [10], in [11] and in assay [12] was “inactive” in each case.

As for `COc1ccc(CCN(C)CCCC(C#N)(c2ccc(OC)c(OC)c2)C(C)C)cc1OC` (configuration not stated), the Potency result in [1], in [13], in assay [3], in assay [4], in [5] and in assay [14] was “inactive” throughout. The Potency result in assay [7], in assay [8], in assay [18], in assay [17], in assay [19] and in assay [11] was “inactive” in each case.

For the molecule `Cn1ccc2cc3c(cc21)CCN3C(=O)Nc1cccnc1`, the Potency entry in assay [7] is “inactive”.

With `CCCCc1oc2ccccc2c1C(=O)c1cc(I)c(OCCN(CC)CC)c(I)c1`, the Potency in assay [1] is 5.62 µM (active); in assay [2], 7.08 µM (active); in [13], 7.94 µM (active); in assay [3], 8.91 µM (active); in assay [4], 7.94 µM (active); in assay [5], 11.2 µM (active). Besides, the Potency was 12.6 µM (active) in [14], 3.98 µM (active) in [6], 7.08 µM (active) in [8] and 11.2 µM (active) in assay [17]. Further, the Potency result in assay [9] and in assay [10] was “inactive” throughout.

Consider `O=C(c1ccc(F)cc1)C1CCN(CCn2c(=O)[nH]c3ccccc3c2=O)CC1`, for which the Potency entry in [1], in assay [2], in assay [13], in assay [5], in assay [14] and in assay [6] was “inactive” throughout. The Potency entry in assay [7], in assay [8], in assay [9], in assay [15], in assay [19] and in [10] was “inactive” each time. In addition, the Potency result in assay [11] and in [12] was “inactive” throughout.

Take `CCC1(c2ccccc2)C(=O)NCNC1=O`: the Potency result in assay [1], in [2], in assay [13], in assay [3], in assay [4] and in assay [5] was “inactive” each time. Besides, the Potency result in assay [14], in assay [8], in assay [9], in [18], in [15] and in assay [17] was “inactive” throughout. The Potency result in assay [16], in assay [19], in [20], in [10], in assay [11] and in [12] was “inactive” in each case.

With `COc1ccccc1OCCNCC(O)COc1cccc2[nH]c3ccccc3c12` (configuration not stated), the Potency was 12.6 µM (active) in assay [2], 11.2 µM (active) in [14], 8.91 µM (active) in [8] and 10 µM (active) in assay [17]. The Potency entry in [9], in assay [19], in assay [20], in assay [10], in [11] and in assay [12] was “inactive” in each case.

As for `Clc1ccc2c(c1)C(N1CCNCC1)=Nc1ccccc1O2`, in assay [2], the Potency is 7.08 µM (active). Besides, the Potency result in assay [4], in [7], in assay [9], in assay [18], in assay [15] and in [16] was “inactive” in each case. In addition, the Potency result in assay [20], in assay [10], in [11] and in assay [12] was “inactive” in each case.

Regarding `O=C(Nc1ccc([N+](=O)[O-])cc1Cl)c1cc(Cl)ccc1O`, the Potency in assay [2] was 1.12 µM (active); in [6] it was 2.82 µM (active); in [18], 1.9 µM (active); in assay [15], 1.2 µM (active); in [17], 1.78 µM (active); in assay [16] it was 1.2 µM (active). In addition, the results for the Potency in assay [19] and in assay [20] were 8.49 µM (active) and 2.13 µM (active), respectively. In assay [13], the Potency entry was “inactive”.
